Assay results reported in PubChem BioAssay AID873 (PCMD, 2007).
“And” between values parts separate entries of the source, which are not always exact repeats. Identical values can stand only once. Hit rate of the full screen: of about 210,000 compounds, about 1,300 (0.62%) were called active.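 Rule for the calls: active = inhibition of 40% or more; inactive = the rest.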 Only a selection was taken, and actives are over-represented in it overall. Some compounds were tested as several samples or in several runs, with calls that do not always agree.

The molecules below were run against Kallikrein-5 (Homo sapiens) (UniProt Q9Y337) (assay: inhibition of kallikrein 5 (hK5) activity – biochemical, 1536-well, primary screen (AID 873;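 note: 0% = enzyme controls without compound and 100% = no-enzyme blanks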)). Settings: recombinant hK5, fluorogenic AMC substrate cleavage; at 5 µM; stronger effect = higher value.
Chain of Kallikrein-5 (Homo sapiens) (Q9Y337 67-293 limits assumed): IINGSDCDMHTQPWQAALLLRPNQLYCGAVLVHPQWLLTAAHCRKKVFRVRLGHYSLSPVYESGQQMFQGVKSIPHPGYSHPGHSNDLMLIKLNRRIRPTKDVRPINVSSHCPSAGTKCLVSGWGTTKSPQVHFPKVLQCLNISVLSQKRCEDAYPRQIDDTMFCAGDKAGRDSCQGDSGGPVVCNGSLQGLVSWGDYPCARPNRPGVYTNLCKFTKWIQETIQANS
With `COn1c(-c2ccc(Cl)cc2Cl)nc2ncccc21` the inhibition was -1.75% (inactive). `CC(C)(C)C(=O)NNC(=O)c1ccc(Oc2cc(Cl)cc(Cl)c2)o1` was tested, and the inhibition was 4.32% (inactive). For `Cc1ncn2cc(-c3ccc(Cl)cc3Cl)[nH]c(=O)c12`, the inhibition was 63% (active). For `COc1cc(C(=O)N2C(=O)c3cccc(N)c3C2=O)cc(OC)c1OC`, the inhibition was -10.2% (inactive). For `CC(C)N(C(=O)c1ccc(-c2ccccc2F)cc1)C(C)C`, the inhibition was 52.5% (active). With `CCN1C(=O)/C(=C2/Sc3ccccc3N2CCCS(=O)(=O)O)SC1=S` the inhibition was -2.57% (inactive) and 43.4% (active). In the case of `Cc1nc2sc(C(=O)c3ccccc3)c(N)c2c2c1CCCC2`, the inhibition was 44% (active). With `CCc1ccccc1NC(=O)c1cccs1` the inhibition was -5.15% (inactive). In the case of `Cc1cc(C)n(CC(C)NCc2c(C(=O)N3CCOCC3)nc3c(C)cccn23)n1` (stereo not drawn), the inhibition was 1.63% (inactive). For `Cc1cccc(NC(=O)c2ccc([N+](=O)[O-])o2)c1`, the inhibition was -2.56% (inactive). In the case of `Cc1ccc(NNC(=O)C2CCC2)cc1C`, the inhibition was -0.44% (inactive). In the case of `O=C(CSc1ccccc1)Nc1ccc(NC(=O)c2ccco2)cc1`, the inhibition was -26.9% (inactive). For `C/C(Cc1ccccc1)=N\NC(=O)CNC(=O)c1ccccc1Cl`, the inhibition was 47.7% (active). For `COC(=O)CNc1nc(Cl)nc(N2CCC(C)CC2)n1`, the inhibition was -2.61% (inactive). In the case of `Cc1ccc(N2C(=O)CC(Nc3cccc4ccccc34)C2=O)cc1` (stereo not drawn), the inhibition was 0.34% (inactive). `CC(C)Cc1oc(C(=O)O)cc1CN` was tested, and the inhibition was -20.2% (inactive). `CCOC(=O)/C(C#N)=C/c1cn(CCC(=O)O)nc1-c1ccc(Br)cc1` was tested, and the inhibition was 0.91% (inactive). For `COc1cccc(NC(=O)c2ccc(S(=O)(=O)N(C)C)cc2)c1`, the inhibition was 58.8% (active). In the case of `C=CCN(c1ccccc1C(=O)NCC(=O)OCC)S(=O)(=O)c1ccc(C)cc1`, the inhibition was -3.06% (inactive). `O=C(NCc1cccnc1)C(=O)Nc1nc(-c2ccccc2)cs1` was tested, and the inhibition was -0.27% (inactive). In the case of `O=C(O)C1CCCCC1C(=O)Nc1ccc(Cl)cc1` (stereo not drawn), the inhibition was 2.31% (inactive). In the case of `CCSc1nc(C)nc2c1oc1ccccc12`, the inhibition was 2.97% (inactive). `Cc1c(C(=O)N/N=C/c2ccccc2)[nH]c2c([N+](=O)[O-])cccc12` was tested, and the inhibition was 7.11% (inactive). `C(=C\c1ccccc1)/CSc1nnc(-c2cccnc2)n1Cc1ccco1` was tested, and the inhibition was 59.8% (active). `CNc1ccc([N+](=O)[O-])cc1C(=O)O` was tested, and the inhibition was -11.4% (inactive). With `COc1ccccc1C1CCN(c2ccc([N+](=O)[O-])cn2)CC1` the inhibition was 0.29% (inactive). For `CC(C)CNC(=O)C1CCCN(S(=O)(=O)c2ccc(-n3cnnn3)cc2)C1` (stereo not drawn), the inhibition was 11.1% (inactive). `COc1cc2c(cc1OC)C(/C=C/c1ccco1)=NCC2` was tested, and the inhibition was 4.43% (inactive). In the case of `Cc1cccc(C)c1Nc1c(-c2ccccc2O)nc2ncccn12`, the inhibition was -0.27% (inactive). With `CS(=O)(=O)n1nc(-c2ccco2)nc1N` the inhibition was -7.61% (inactive). With `O=C(O)c1ccc(NC(=O)C2CCCCC2)cc1` the inhibition was -4.28% (inactive). For `COCc1cc(=O)[nH]c(-c2ccc(C(F)(F)F)cc2)n1`, the inhibition was -1.98% (inactive). In the case of `O=C(O)c1ccc(/C=N/NC(=S)NCc2ccccc2)cc1`, the inhibition was -1.6% (inactive). With `CCOC(=O)c1ccc(NC(=O)Cn2cnc3cc(C)c(C)cc32)cc1` the inhibition was 3.77% (inactive). For `Cc1nc(Cl)c2oc3ccccc3c2n1`, the inhibition was 42.9% (active). For `COc1cccc(NC(=O)CS(=O)(=O)c2cn(CC(=O)N3CCOCC3)c3ccccc23)c1`, the inhibition was -2.04% (inactive). In the case of `COC(=O)Cn1cc(C(=O)c2cccs2)c2ccccc21`, the inhibition was 40.6% (active). `Cc1ccnc(N2CCCC(C(=O)Nc3cc(F)ccc3C)C2)n1` (stereo not drawn) was tested, and the inhibition was -31.1% (inactive). For `Cc1cccc(NC(=S)Nc2ccc(Cl)c(Cl)c2)c1`, the inhibition was -7.18% (inactive). `Cc1c(C(=O)N(Cc2ccccc2)Cc2cccnc2)cnn1-c1ccc(F)cc1` was tested, and the inhibition was -6% (inactive). `O=C(Nc1ccccc1)N1CCN(C2c3ccccc3-c3ccccc32)CC1` was tested, and the inhibition was 1.85% (inactive). `COc1cccc2c(C)c(C(=O)O)[nH]c12` was tested, and the inhibition was 90.6% (active). In the case of `CCOc1ccc(/C(O)=C2\C(=O)C(=O)N(c3ccc(OC)cc3)C2c2ccccc2[N+](=O)[O-])cc1` (stereo not drawn), the inhibition was -0.1% (inactive). In the case of `COc1ccc(NS(=O)(=O)c2ccc(N3CCOCC3)c(NC(=O)c3ccccc3Br)c2)cc1`, the inhibition was -3.92% (inactive). `Cc1cccc(C)c1OCC(O)CN1CCCCC1` (stereo not drawn) was tested, and the inhibition was -7.75% (inactive). With `COC(=O)c1cc(C(=O)OCC(=O)Nc2cc(C)on2)cc([N+](=O)[O-])c1` the inhibition was 23.6% (inactive). With `O=C(Nc1ccc(Br)cn1)c1ccc([N+](=O)[O-])o1` the inhibition was -4.1% (inactive). With `COc1ccccc1N1CCN(Cc2ccc(OC)c3ccccc23)CC1` the inhibition was -4.66% (inactive). `COc1cc(NS(=O)(=O)c2ccccc2)ccc1-n1nc(C)cc1C` was tested, and the inhibition was -1.07% (inactive). In the case of `COc1ccc(Cl)cc1NC(=O)CCN1CCOCC1`, the inhibition was -1.88% (inactive). For `O=C(Nc1ccccc1-c1nnn(CC(=O)N2CCN(c3ccccc3)CC2)n1)c1cccs1`, the inhibition was 8.06% (inactive). For `CC1CN(c2nc(Nc3ccccc3)nc(N)c2[N+](=O)[O-])CC(C)O1` (stereo not drawn), the inhibition was 1.28% (inactive). With `COc1ccc(CC2(CO)CCN(Cc3cnn(C)c3)CC2)cc1` the inhibition was 5.76% (inactive). `O=c1c2c3c(sc2n(CCN2CCCC2)c(=O)n1Cc1ccccc1)CCCCC3` was tested, and the inhibition was 8.67% (inactive). For `Cc1nc(SCC(=O)N2CCc3ccccc3C2)c2c(C)c(C)sc2n1`, the inhibition was 59.1% (active). In the case of `C=CCn1c(CNC(=O)c2ccco2)nnc1SCC(=O)c1ccc(OC)cc1`, the inhibition was 1.62% (inactive). In the case of `COc1ccc2oc(C)c(NC(C)=O)c2c1`, the inhibition was -13.5% (inactive). With `O=C(Nc1nnc(COc2ccccc2)s1)Nc1ccccc1F` the inhibition was 0.25% (inactive). With `COc1cccc(NC(=O)C(C)Oc2ccccc2)c1` (stereo not drawn) the inhibition was 15.3% (inactive). In the case of `Cc1ccc(OCC(=O)Nc2nnc(-c3ccco3)s2)cc1`, the inhibition was -1.13% (inactive). In the case of `COc1cccc2c1OCC1COc3c(c(=O)n(C)c(=O)n3C)C21` (stereo not drawn), the inhibition was 50.2% (active). With `O=C(CS(=O)(=O)c1cn(Cc2cccc(F)c2)c2ccccc12)N1CCCCC1` the inhibition was -11.7% (inactive). With `COc1ccccc1N1CCN(CCCCOc2ccc(F)cc2)CC1` the inhibition was 40.1% (active). For `Brc1ccc2ncnc(NCc3cccnc3)c2c1`, the inhibition was -4.89% (inactive). With `COc1ccc(N=C(C)c2sc3ccccc3c2O)cc1` the inhibition was 2.85% (inactive). `C=CCc1ccc(OCC(O)CN2CCN(Cc3ccccc3)CC2)c(OC)c1` (stereo not drawn) was tested, and the inhibition was -1.55% (inactive). With `CC(=O)c1cccc(NC(=O)c2ccncc2)c1` the inhibition was 2.01% (inactive). With `O=C(NCC1CCCO1)/C(=C\c1ccco1)NC(=O)c1ccccc1` (stereo not drawn) the inhibition was -1.75% (inactive). For `CSc1ccc(CN(C)CC(=O)NCc2ccc(F)cc2)cc1`, the inhibition was -2.79% (inactive). For `C=CCNc1cnn(-c2ccc(C)cc2)c(=O)c1Cl`, the inhibition was 58% (active). For `Cc1ccc2c(N)c(C(=O)c3ccccc3)sc2n1`, the inhibition was 17.9% (inactive). For `CC(C)=C(NC(=O)c1ccccc1)C(=O)N/N=C(\C)c1ccccc1O`, the inhibition was 48.4% (active). In the case of `Cc1nc(-c2ccc(Cl)cc2)sc1C1(C)CC(c2ccccc2F)=NO1` (stereo not drawn), the inhibition was 2.17% (inactive). For `CC(C)CCN1NC2(CCC(C)CC2)NC1=S` (stereo not drawn), the inhibition was 0.13% (inactive). For `O=C(Cn1cc(C(=O)c2cccs2)c2ccccc21)NCc1cccs1`, the inhibition was -1.96% (inactive). `O=C(CNCCC1=CCCCC1)Nc1ccccc1N1CCCCCC1` was tested, and the inhibition was -0.35% (inactive). In the case of `Cc1ccccc1NC(=O)C(C)c1ccc(-c2ccccc2)c(F)c1` (stereo not drawn), the inhibition was 1.97% (inactive). With `C/C(Cc1ccccc1)=N\NC(=O)CNC(=O)c1cccc(Br)c1` the inhibition was -15.8% (inactive). `COc1ccc(CCNC2=CC(=O)CC(C)(C)C2)cc1` was tested, and the inhibition was 0.99% (inactive). `Cc1ccccc1Cn1c2ccccc2c2cnn(CC(=O)NCc3ccco3)c(=O)c21` was tested, and the inhibition was 1.05% (inactive). `O=C(CNc1ccc(F)cc1F)NC(=O)NCc1ccco1` was tested, and the inhibition was -1.58% (inactive). In the case of `Cc1cccc(N(C)C(=O)c2cc3c(=O)[nH]c4ccc(C)cc4c3s2)c1`, the inhibition was 1.34% (inactive). `CCCc1ccc(C(=O)[C@@H]2[C@@H](C(C)=O)N3c4ccc(F)cc4C=C[C@@H]3[C@@]23C(=O)Nc2ccccc23)cc1` was tested, and the inhibition was 3.66% (inactive).
